Laboratory results taken from PubChem BioAssay AID1159580 (chemical genetic matrix, 2015).
Among all 5,500 compounds or so, about 2,000 (36%) were called active. Not shown: some 18% with an inconclusive outcome. Rule as the data show it: active = normalized growth mostly below about 0.91 (no sharp cut-off); inconclusive = no clear call, values can overlap the other calls; inactive = mostly above about 0.92. This is one part of the list.

Experiment: chemical genetic growth profiling, strain panel (AID 1159580);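 also: tested at 20 µM; growth read once vehicle control cultures reached saturation at 30 °C; 1 = growth at the plate median or of vehicle wells; lower values mean less growth of the strain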
Conditions: growth OD

Measured: normalized growth

O=c1cc(-c2ccccc2)oc2cc(O)c(O)c(O)c12
active: S. cerevisiae deletion strains, locus YKL068W, stronger effect = lower value 0.855 | S. cerevisiae deletion strains, locus YKL085W, strain MDH1 (second series), stronger effect = lower value 0.84 | S. cerevisiae deletion strains, locus YKL085W, strain MDH1, stronger effect = lower value 0.84 | S. cerevisiae deletion strains, locus YKL160W, strain elf1, stronger effect = lower value 0.701 | S. cerevisiae deletion strains, locus YKL190W, strain CNB1, stronger effect = lower value 0.429 | S. cerevisiae deletion strains, locus YKR001C, strain vps1, stronger effect = lower value 0.376 | S. cerevisiae deletion strains, locus YKR026C, strain gcn3, stronger effect = lower value 0.572 | S. cerevisiae deletion strains, locus YKR091W, strain srl3, stronger effect = lower value 0.763 | S. cerevisiae deletion strains, locus YLL001W, strain dnm1, stronger effect = lower value 0.482 | S. cerevisiae deletion strains, locus YLL026W, stronger effect = lower value 0.57 | S. cerevisiae deletion strains, locus YLL041C, strain sdh2, stronger effect = lower value 0.649 | S. cerevisiae deletion strains, locus YLR027C, strain aat2, stronger effect = lower value 0.575 | S. cerevisiae deletion strains, locus YLR039C, strain RIC1, stronger effect = lower value 0.154 | S. cerevisiae deletion strains, locus YLR058C, strain SHM2, stronger effect = lower value 0.0829 | S. cerevisiae deletion strains, locus YLR102C, strain apc9, stronger effect = lower value 0.857 | S. cerevisiae deletion strains, locus YLR113W, strain HOG1, stronger effect = lower value 0.575 | S. cerevisiae deletion strains, locus YLR221C, strain rsa3, stronger effect = lower value 0.521 | S. cerevisiae deletion strains, locus YLR258W, strain gsy2, stronger effect = lower value 0.576 | S. cerevisiae deletion strains, locus YLR262C, strain YPT6 (second series), stronger effect = lower value 0.303 | S. cerevisiae deletion strains, locus YLR262C, strain YPT6, stronger effect = lower value 0.375 | S. cerevisiae deletion strains, locus YLR268W, strain sec22, stronger effect = lower value 0.176 | S. cerevisiae deletion strains, locus YLR320W, strain mms22, stronger effect = lower value 0.418 | S. cerevisiae deletion strains, locus YLR330W, strain CHS5, stronger effect = lower value 0.543 | S. cerevisiae deletion strains, locus YLR342W, strain FKS1 (second series), stronger effect = lower value 0.345 | S. cerevisiae deletion strains, locus YLR342W, strain FKS1, stronger effect = lower value 0.364 | S. cerevisiae deletion strains, locus YLR357W, strain rsc2, stronger effect = lower value 0.474 | S. cerevisiae deletion strains, locus YLR370C, strain arc18, stronger effect = lower value 0.427 | S. cerevisiae deletion strains, locus YLR371W, strain rom2, stronger effect = lower value 0.588 | S. cerevisiae deletion strains, locus YLR384C, strain iki3, stronger effect = lower value 0.327 | S. cerevisiae deletion strains, locus YLR418C, strain cdc73, stronger effect = lower value 0.303 | S. cerevisiae deletion strains, locus YML016C, strain PPZ1, stronger effect = lower value 0.399 | S. cerevisiae deletion strains, locus YML032C, strain rad52, stronger effect = lower value 0.165 | S. cerevisiae deletion strains, locus YML120C, strain ndi1, stronger effect = lower value 0.14 | S. cerevisiae deletion strains, locus YML124C, strain tub3, stronger effect = lower value 0.424 | S. cerevisiae deletion strains, locus YMR058W, strain fet3, stronger effect = lower value 0.223 | S. cerevisiae deletion strains, locus YMR078C, strain ctf18, stronger effect = lower value 0.547 | S. cerevisiae deletion strains, locus YMR125W, strain sto1, stronger effect = lower value 0.802 | S. cerevisiae deletion strains, locus YMR129W, stronger effect = lower value 0.568 | S. cerevisiae deletion strains, locus YMR205C, strain PFK2, stronger effect = lower value 0.294 | S. cerevisiae deletion strains, locus YMR223W, strain ubp8, stronger effect = lower value 0.464 | S. cerevisiae deletion strains, locus YMR231W, strain pep5, stronger effect = lower value 0.398 | S. cerevisiae deletion strains, locus YMR263W, strain SAP30, stronger effect = lower value 0.207 | S. cerevisiae deletion strains, locus YMR307W, strain GAS1, stronger effect = lower value 0.456 | S. cerevisiae deletion strains, locus YNL067W, strain RPL9B, stronger effect = lower value 0.401 | S. cerevisiae deletion strains, locus YNL071W, strain lat1, stronger effect = lower value 0.675 | S. cerevisiae deletion strains, locus YNL128W, strain TEP1, stronger effect = lower value 0.387 | S. cerevisiae deletion strains, locus YNL153C, strain GIM3, stronger effect = lower value 0.215 | S. cerevisiae deletion strains, locus YNL183C, strain NPR1, stronger effect = lower value 0.634 | S. cerevisiae deletion strains, locus YNL209W, strain ssb2, stronger effect = lower value 0.185 | S. cerevisiae deletion strains, locus YNL233W, strain BNI4, stronger effect = lower value 0.502 | S. cerevisiae deletion strains, locus YNL248C, strain rpa49, stronger effect = lower value 0.633 | S. cerevisiae deletion strains, locus YNL250W, strain rad50, stronger effect = lower value 0.76 | S. cerevisiae deletion strains, locus YNL271C, strain bni1, stronger effect = lower value 0.774 | S. cerevisiae deletion strains, locus YNL298W, strain CLA4, stronger effect = lower value 0.756 | S. cerevisiae deletion strains, locus YNL307C, strain MCK1, stronger effect = lower value 0.517 | S. cerevisiae deletion strains, locus YNL322C, strain KRE1 (second series), stronger effect = lower value 0.187 | S. cerevisiae deletion strains, locus YNL322C, strain KRE1, stronger effect = lower value 0.241 | S. cerevisiae deletion strains, locus YNR049C, strain mso1, stronger effect = lower value 0.714 | S. cerevisiae deletion strains, locus YNR052C, strain pop2, stronger effect = lower value 0.122 | S. cerevisiae deletion strains, locus YOL006C, strain TOP1, stronger effect = lower value 0.136 | S. cerevisiae deletion strains, locus YOL147C, strain pex11, stronger effect = lower value 0.187 | S. cerevisiae deletion strains, locus YOR001W, strain rrp6, stronger effect = lower value 0.325 | S. cerevisiae deletion strains, locus YOR061W, strain CKA2, stronger effect = lower value 0.545 | S. cerevisiae deletion strains, locus YOR069W, strain VPS5, stronger effect = lower value 0.617 | S. cerevisiae deletion strains, locus YOR070C, strain gyp1, stronger effect = lower value 0.782 | S. cerevisiae deletion strains, locus YOR080W, strain dia2, stronger effect = lower value 0.105 | S. cerevisiae deletion strains, locus YOR083W, strain WHI5, stronger effect = lower value 0.618 | S. cerevisiae deletion strains, locus YOR106W, strain vam3, stronger effect = lower value 0.221 | S. cerevisiae deletion strains, locus YOR136W, strain idh2, stronger effect = lower value 0.557 | S. cerevisiae deletion strains, locus YOR144C, strain elg1, stronger effect = lower value 0.202 | S. cerevisiae deletion strains, locus YOR184W, strain ser1, stronger effect = lower value 0.314 | S. cerevisiae deletion strains, locus YOR231W, strain MKK1, stronger effect = lower value 0.68 | S. cerevisiae deletion strains, locus YOR265W, strain rbl2, stronger effect = lower value 0.507 | S. cerevisiae deletion strains, locus YOR270C, strain vph1, stronger effect = lower value 0.169 | S. cerevisiae deletion strains, locus YOR290C, strain snf2, stronger effect = lower value 0.0825 | S. cerevisiae deletion strains, locus YOR316C, strain cot1, stronger effect = lower value 0.738 | S. cerevisiae deletion strains, locus YPL051W, strain arl3, stronger effect = lower value 0.328 | S. cerevisiae deletion strains, locus YPL055C, strain LGE1, stronger effect = lower value 0.443 | S. cerevisiae deletion strains, locus YPL078C, strain atp4, stronger effect = lower value 0.144 | S. cerevisiae deletion strains, locus YPL106C, strain sse1, stronger effect = lower value 0.582 | S. cerevisiae deletion strains, locus YPL240C, strain hsp82, stronger effect = lower value 0.671 | S. cerevisiae deletion strains, locus YPL241C, strain CIN2, stronger effect = lower value 0.57 | S. cerevisiae deletion strains, locus YPL256C, strain CLN2, stronger effect = lower value 0.693 | S. cerevisiae deletion strains, locus YPR119W, strain clb2, stronger effect = lower value 0.802 | S. cerevisiae deletion strains, locus YPR141C, strain kar3, stronger effect = lower value 0.849 | S. cerevisiae deletion strains, locus YPR163C, strain tif3, stronger effect = lower value 0.659 | S. cerevisiae deletion strains, locus YPR167C, strain met16, stronger effect = lower value 0.564 | S. cerevisiae deletion strains, strain wtn01, stronger effect = lower value 0.349 | S. cerevisiae strains, strain wild type, stronger effect = lower value 0.268
inactive: S. cerevisiae deletion strains, locus YKL009W, strain mrt4, stronger effect = lower value 0.97 | S. cerevisiae deletion strains, locus YOL012C, strain htz1 0.269
